Screens as filed in PubChem.
Pf Dd2 growth: blocks in vitro growth of P. falciparum Dd2; 120,000 compounds, 4.3% hits; AID 1347417; Potency, µM (titrated, usually from 28.9 µM), hits mostly inhibitors; P. falciparum Dd2 growth, SYBR Green, 72 h; active = well fitted inhibition curve with a large enough effect; note: nearly all actives have a fitted effect of over 65% in size
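Infected erythrocytes (Dd2, 0.3% parasitemia, 2.5% hematocrit final) are added to compound in RPMI-1640/Albumax II medium, grown 72 h at 37C in low oxygen, then lysed with saponin/Triton-X containing SYBR Green and read by fluorescence.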
Each line names hits and unclear results; the compound was inactive in the other large screens. The sample as a whole holds a higher share of hits than the screen did.

O=C(Nc1ccccc1)N[C@H]1[C@H](O)[C@@H](N2CCN(c3ccccc3)CC2)[C@@H]2OC[C@H]1O2	none
CN(C)CCNC(=O)c1ccc2c(c1)C1(CCCN(CC3CC3)C1)CN2C (stereo not drawn)	none
O=C1c2[nH]nc(-c3ccccc3O)c2C(c2ccc(F)cc2)N1CCO (stereo not drawn)	none
Cc1ccc(-n2ncc(C(=O)NC3CCN(Cc4ccccc4)CC3)c2C2CCN(C(=O)OC(C)(C)C)CC2)cc1C	none
Cc1nc2ncnn2c(C)c1CCC(=O)N1CCN(c2cccc(Cl)c2)CC1	none
O=C1NCCCCCCN(C(=O)CC2CCCCC2)[C@H]2C[C@H](c3nc(-c4cnccn4)no3)C[C@@H]12	none
COc1ccc(-c2cn3c(n2)CO[C@@H](CNC(=O)c2ccccc2OC)C3)cc1	none
O=C(Nc1cccc(Cl)c1)N1CCOC(CN(CC2CC2)C(=O)c2cccc(F)c2)C1 (stereo not drawn)	Pf Dd2 growth 4.5µM
COc1ccc(CCC(=O)N2[C@H]3CC[C@@H]2c2cnc(-c4ccccc4)nc2C3)cc1	none
Fc1cccc(CN2CCNc3cc(Nc4ccccc4)ncc3C2)c1	none
COc1ccc(CNC(=O)N2[C@H]3CC[C@@H]2c2cnc(-c4ccccc4)nc2C3)cc1	Pf Dd2 growth 11µM
O=C(NC1CCCC1)c1ccc2c(c1)N(Cc1ccc(F)cc1)C(=O)c1ccccc1S2	none
Cc1ccc(NC(=O)CN2C(=O)NC3(CCOCC3)C2=O)cc1C	none
O=C(C1CCOCC1)N1CC2CC(C1)[C@H]1CCCC(=O)N1C2 (stereo partly drawn)	none
COc1cc(=O)n2c(c1C(=O)Nc1ccc(C(C)C)cc1)CCCC2	none
CCOc1ccc(CC(=O)N2CCc3cc(OC)c(OC)cc3C2COc2ccc3c(C)cc(=O)oc3c2)cc1 (stereo not drawn)	Pf Dd2 growth 3.98µM
COc1cc(Br)c(/C=C(\C#N)c2nc3ccccc3[nH]2)cc1OC	none
COc1cccc(NC(=O)CCC2CCN(Cc3noc(C4CC4)n3)CC2)c1	none
CCC(C)NC(=O)N1CC(Oc2ccc(-c3nc(-c4ccccc4)no3)cc2)C1 (stereo not drawn)	none
Cc1noc(C)c1C(=O)NC1CCCc2c1[nH]c1ccccc21 (stereo not drawn)	none
O=C1NC2(CCN(C(=O)c3ccccc3F)C2)N=C1c1cccnc1 (stereo not drawn)	none
Cc1ccc(C)c(CN2C(=O)c3ccccc3S(=O)c3ccc(C(=O)NCc4ccccc4Cl)cc32)c1 (stereo not drawn)	none
COCc1nc2nccc(-c3ccc4c(c3)OCCCO4)n2n1	none
O=C(Nc1ccccc1)N1CCOC(CN(CC2CC2)C(=O)c2cccc(F)c2)C1 (stereo not drawn)	none
Cn1ccnc1CN1CCOC[C@H](Oc2ccccc2)C1	none
CNC(=O)C1(N2CCC[C@H]2C(=O)NC(C)(C)C)COC1	none
COC1CN(c2cccc(F)c2)C12CCN(C(=O)CCC1CCCC1)CC2 (stereo not drawn)	none
O=C(c1ccc(Oc2ccc(CN3CCCC3)cc2F)nc1)N1CCCCC1	Pf Dd2 growth 7.1µM
c1ccc(Nc2cc3c(cn2)CN(Cc2cnc[nH]2)CCN3)cc1	none
Fc1ccc(Cc2nc3nccc(-c4ccc5c(c4)OCCCO5)n3n2)cc1	Pf Dd2 growth 14µM
CC(=O)N1C[C@@H]2CCCN3CCC[C@@H]([C@H]23)[C@H]1CCCC(=O)NCCCN1CCCC1=O	none
COc1ccc2c(c1)C1(CCN(C(=O)COc3ccc(Cl)cc3)C1)C(=O)N2C (stereo not drawn)	Pf Dd2 growth 7.1µM
